Source: PubChem BioAssay (EPA / NIEHS)
Activity calls are given as the source filed them. How the source made its calls: active means hit-call score of the fitted dose curve at least 0.9, where 1 is the maximum; inactive means score below 0.9.

How the values were obtained:
[1] = APR_HepG2_MitoticArrest_72hr: Apredica 72-hour HepG2 Assay for Mitotic Arrest (AID 2282918); details: high-content imaging, actives raise or lower the signal
Summary of the method: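 High-content imaging of fixed human HepG2 cells after 72 h compound exposure (0.39–200 uM, duplicates, 0.5% DMSO); mitotic arrest scored from phospho-histone H3 and nuclear Hoechst staining relative to DMSO.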

[2] = APR_HepG2_MicrotubuleCSK_72hr: Apredica 72-hour HepG2 Assay for Microtubule CSK Stabilty (AID 2282919); details: HepG2 microtubule cytoskeleton, high-content imaging, actives raise or lower the signal
Summary of the method: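 HepG2 human liver cells were dosed for 72 h at ten concentrations from 0.39 to 200 uM in duplicate (0.5% v/v DMSO final). Fixed, permeabilized cells were immunostained for alpha-tubulin (Cy5) with a Hoechst counterstain and imaged at 20x.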

[3] = APR_HepG2_P-H2AX_24hr: Apredica 24-hour HepG2 Assay for H2AX Phosphorylation (AID 2282920); details: high-content imaging, actives raise or lower the signal
Summary of the method: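 High-content imaging of phospho-histone H2A.x immunofluorescence, nuclei counterstained with Hoechst 33342, in fixed HepG2 cells. Compounds ran 0.39–200 uM in duplicate for 24 h, final DMSO 0.5%. Signal change fitted both directions against DMSO.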

[4] = APR_HepG2_StressKinase_72hr: Apredica 72-hour HepG2 Assay for Stress Kinase (AID 2282921); details: HepG2 stress kinase (phospho-c-Jun) imaging, actives raise or lower the signal
Summary of the method: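 Fluorescence intensity of Cy3-tagged anti-phospho-c-Jun antibody, quantified per cell from Hoechst-defined nuclei across six images per well, served as the read-out following 72 h exposure (0.39–200 uM, 0.5% v/v DMSO).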

[5] = APR_HepG2_StressKinase_24hr: Apredica 24-hour HepG2 Assay for Stress Kinase (AID 2282922); details: HepG2 stress kinase (phospho-c-Jun) imaging, actives raise or lower the signal
Summary of the method: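 HepG2 cells exposed 24 hr to compound at 0.39–200 uM (10 concentrations, duplicate), 0.5% v/v DMSO final. Fixed in 3.7% formaldehyde, permeabilized with Triton X-100, immunolabeled for phospho-c-Jun with Hoechst 33342; HCS fluorescence imaging, bidirectional fit versus DMSO.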

[6] = APR_HepG2_p53Act_72hr: Apredica 72-hour HepG2 Assay for p53 Activation (AID 2282923); details: high-content imaging, actives raise or lower the signal;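 further: average cellular p53 protein immunofluorescence intensity in HepG2 cells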
Summary of the method: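 HepG2 monolayers receive test compounds in duplicate at ten concentrations (0.39 through 200 uM) for 72 hr. They are then formaldehyde-fixed, antibody-labelled for p53, Hoechst-stained and imaged, with activity fitted bidirectionally versus DMSO.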

[7] = APR_HepG2_MitoMass_72hr: Apredica 72-hour HepG2 Assay for Mitochondrial Mass (AID 2282924); details: high-content imaging, actives raise or lower the signal;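 further: MitoTracker Red CMXRos stain intensity per cell imaged as mitochondrial mass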
Summary of the method: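 HepG2 cells were exposed for 72 hr to compounds at 0.39–200 uM (ten concentrations, duplicate, 0.5% v/v DMSO final). Live cells were stained with 250 nM MitoTracker Red CMXRos for 30 min, then fixed in 3.7% formaldehyde and imaged by HCS fluorescence.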

[8] = APR_HepG2_NuclearSize_72hr: Apredica 72-hour HepG2 Assay for Nuclear Size (AID 2282925); details: high-content imaging, actives raise or lower the signal
Summary of the method: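 HepG2 cells were exposed to compounds at ten concentrations from 0.39 to 200 uM (duplicate, 0.5% DMSO final) for 72 hr. After fixation in 3.7% formaldehyde, nuclei were stained with Hoechst 33342 (2 ug/mL) and imaged at 20x.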

[9] = ATG_CRE_CIS: Attagene CIS-FACTORIAL HepG2 Assay for human cAMP Responsive Element (CRE) binding protein 3 (AID 2282926); details: HepG2 CRE cis-reporter, Attagene multiplexed mRNA; actives raise or lower the signal
Summary of the method: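 Multiplexed transcription-unit reporters transfected into HepG2; 24 h dosing; RT-PCR/capillary electrophoresis fluorescence read-out; bidirectional fit vs DMSO.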

[10] = biological target: CCAAT/enhancer-binding protein beta (Homo sapiens) (UniProt P17676); test: ATG_C_EBP_CIS: Attagene CIS-FACTORIAL HepG2 Assay for human CCAAT/Enhancer Binding Protein (C/EBP) beta (AID 2282927); details: HepG2 Attagene cis-factorial transcription factor reporter; actives raise or lower the signal
Summary of the method: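 Following a 24 h incubation with test chemical, transfected HepG2 cells yielded RNA whose reporter transcripts were quantified by RT-PCR and fluorescent capillary electrophoresis, with DMSO serving as baseline for bidirectional fitting.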

[11] = ATG_CMV_CIS: Attagene CIS-FACTORIAL HepG2 Assay for human CMV (Internal Marker) (AID 2282928); details: HepG2 CMV promoter reporter, transcription factor profiling; actives raise or lower the signal;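 further: endpoint acts as a background internal control marker rather than a target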
Summary of the method: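 HepG2 cells transiently transfected with multiple cis-regulated reporter units; 24 h compound exposure. Reporter mRNA quantified by RT-PCR, 6-FAM primer-extension labeling, HpaI digestion and capillary electrophoresis; bidirectional fitting against DMSO baseline.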

[12] = biological target: Aryl hydrocarbon receptor (Homo sapiens) (UniProt P35869); test: ATG_Ahr_CIS: Attagene CIS-FACTORIAL HepG2 Assay for human Aryl Hydrocarbon Receptor (Ahr) (AID 2282930); details: HepG2 AhR cis-factorial reporter transcription; actives raise or lower the signal
Summary of the method: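 Values derive from bidirectional fitting against DMSO negative control. Underlying signal: cis-element reporter mRNA in transiently transfected HepG2, harvested 24 h post-dose and measured by RT-PCR plus capillary electrophoresis.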

[13] = ATG_AP_1_CIS: Attagene CIS-FACTORIAL HepG2 Assay for human Activator Protein 1 (AP-1) (AID 2282931); details: HepG2 Attagene cis-factorial AP-1 reporter mRNA; actives raise or lower the signal
Summary of the method: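 Cis-regulated reporter units transiently expressed in HepG2 report endogenous transcription-factor activity. Signal: reporter mRNA at 24 h, via RT-PCR and fluorescent capillary electrophoresis. Endpoint derived by bidirectional fitting, DMSO as negative control.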

[14] = ATG_AP_2_CIS: Attagene CIS-FACTORIAL HepG2 Assay for human Activator Protein 2 (AP-2) (AID 2282932); details: HepG2 AP-2 cis-reporter, Attagene transcription factor profiling; actives raise or lower the signal
Summary of the method: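 HepG2 cells were transiently transfected with multiple cis-promoter reporter transcription units and dosed for 24 h. Reporter mRNA was measured by RT-PCR with capillary electrophoresis fluorescence; bidirectional fits relative to DMSO baseline.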

[15] = ATG_BRE_CIS: Attagene CIS-FACTORIAL HepG2 Assay for human Bone Morphogenetic Protein (BMP) Response Element (BRE) (AID 2282933); details: HepG2 BMP response element reporter, Attagene transcription factor profiling; actives raise or lower the signal
Summary of the method: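 Multiplexed cis-reporter assay, HepG2, 24 h exposure. mRNA from reporter units quantified via RT-PCR/CE; DMSO baseline; bidirectional curve fit.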

[16] = biological target: Retinoic acid receptor alpha (Homo sapiens) (UniProt P10276); test: ATG_DR5_RAR_CIS: Attagene CIS-FACTORIAL HepG2 Assay for human Retinoic Acid Receptor Alpha (RARE), DR5 submotif (AID 2282934); details: HepG2 Attagene cis-factorial RARE DR5 reporter, mRNA; actives raise or lower the signal;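 on AC50: reporter responds to endogenous RAR alpha beta and gamma in HepG2 not RARA alone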
Summary of the method: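 Endpoint fitted in both directions relative to DMSO as negative control. It reflects DR5 cis-element reporter mRNA induction in transiently transfected HepG2 cells, measured 24 h after dosing through RT-PCR and fluorescent capillary electrophoresis.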

[17] = biological target: Transcription factor E2F1 (Homo sapiens) (UniProt Q01094); test: ATG_E2F_CIS: Attagene CIS-FACTORIAL HepG2 Assay for human E2F Transcription Factor 1 (AID 2282935); details: HepG2 Attagene cis-reporter, E2F reporter RNA transcripts; actives raise or lower the signal
Summary of the method: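 HepG2 cells transiently transfected with multiplexed cis-element reporter units, dosed for 24 h. Reporter mRNA measured by RT-PCR, 6-FAM primer-extension labeling, HpaI digestion and capillary electrophoresis; bidirectional fit versus DMSO baseline.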

[18] = APR_HepG2_MitoMembPot_72hr: Apredica 72-hour HepG2 Assay for Mitochondrial Membrane Potential (AID 2282917); details: imaging, actives raise or lower the signal
Summary of the method: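 HepG2 cells exposed 72 h to compounds at 0.39–200 uM (0.5% v/v DMSO, duplicates); MitoTracker Red CMXRos 250 nM loaded 30 min before 3.7% formaldehyde fixation, imaged by HCS fluorescence. Bidirectional fit versus DMSO.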

[19] = ATG_DR4_LXR_CIS: Attagene CIS-FACTORIAL HepG2 Assay for human Liver X Receptor (LXR), DR4 submotif (AID 2282929); details: HepG2 Attagene DR4 cis-reporter, mRNA transcription; actives raise or lower the signal
Summary of the method: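 DR4 cis-reporter in HepG2, 24 h exposure. Detection: RT-PCR, 6-FAM labelling, CE fragment analysis. Endpoint fitted bidirectionally, DMSO = baseline.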

Measured: AC50

Chain of CCAAT/enhancer-binding protein beta (Homo sapiens) (P17676 whole entry, looked up): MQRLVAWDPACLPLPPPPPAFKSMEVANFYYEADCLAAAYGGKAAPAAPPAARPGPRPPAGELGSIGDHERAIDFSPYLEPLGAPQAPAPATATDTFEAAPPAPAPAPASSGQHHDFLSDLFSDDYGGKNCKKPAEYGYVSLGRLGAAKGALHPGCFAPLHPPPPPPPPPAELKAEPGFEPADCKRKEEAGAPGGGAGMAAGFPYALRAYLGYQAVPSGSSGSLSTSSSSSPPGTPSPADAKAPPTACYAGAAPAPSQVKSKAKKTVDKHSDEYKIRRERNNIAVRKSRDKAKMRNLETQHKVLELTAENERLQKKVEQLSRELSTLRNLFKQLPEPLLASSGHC
Chain of Aryl hydrocarbon receptor (Homo sapiens) (P35869 whole entry, looked up): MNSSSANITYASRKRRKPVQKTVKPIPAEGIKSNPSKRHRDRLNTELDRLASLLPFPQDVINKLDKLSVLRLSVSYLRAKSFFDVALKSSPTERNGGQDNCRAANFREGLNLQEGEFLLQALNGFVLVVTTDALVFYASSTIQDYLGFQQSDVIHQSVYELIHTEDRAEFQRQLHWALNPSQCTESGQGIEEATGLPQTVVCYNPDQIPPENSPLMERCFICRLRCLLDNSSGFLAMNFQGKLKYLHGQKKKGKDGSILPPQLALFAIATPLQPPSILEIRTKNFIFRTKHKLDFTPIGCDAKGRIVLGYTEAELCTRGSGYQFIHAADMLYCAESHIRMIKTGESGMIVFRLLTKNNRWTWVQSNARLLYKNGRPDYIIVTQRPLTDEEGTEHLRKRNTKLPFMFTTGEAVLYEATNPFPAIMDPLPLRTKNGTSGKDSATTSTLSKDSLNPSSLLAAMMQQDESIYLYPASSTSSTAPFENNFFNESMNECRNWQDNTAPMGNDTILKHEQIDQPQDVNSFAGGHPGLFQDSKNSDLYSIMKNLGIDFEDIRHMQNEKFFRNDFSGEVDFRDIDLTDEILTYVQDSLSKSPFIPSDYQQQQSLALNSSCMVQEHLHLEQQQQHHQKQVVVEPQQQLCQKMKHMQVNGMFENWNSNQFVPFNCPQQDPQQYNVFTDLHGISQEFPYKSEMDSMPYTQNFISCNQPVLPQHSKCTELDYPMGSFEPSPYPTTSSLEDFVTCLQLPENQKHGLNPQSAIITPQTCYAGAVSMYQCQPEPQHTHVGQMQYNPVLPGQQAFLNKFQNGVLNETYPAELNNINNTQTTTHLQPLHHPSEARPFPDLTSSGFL
Chain of Transcription factor E2F1 (Homo sapiens) (Q01094 whole entry, looked up): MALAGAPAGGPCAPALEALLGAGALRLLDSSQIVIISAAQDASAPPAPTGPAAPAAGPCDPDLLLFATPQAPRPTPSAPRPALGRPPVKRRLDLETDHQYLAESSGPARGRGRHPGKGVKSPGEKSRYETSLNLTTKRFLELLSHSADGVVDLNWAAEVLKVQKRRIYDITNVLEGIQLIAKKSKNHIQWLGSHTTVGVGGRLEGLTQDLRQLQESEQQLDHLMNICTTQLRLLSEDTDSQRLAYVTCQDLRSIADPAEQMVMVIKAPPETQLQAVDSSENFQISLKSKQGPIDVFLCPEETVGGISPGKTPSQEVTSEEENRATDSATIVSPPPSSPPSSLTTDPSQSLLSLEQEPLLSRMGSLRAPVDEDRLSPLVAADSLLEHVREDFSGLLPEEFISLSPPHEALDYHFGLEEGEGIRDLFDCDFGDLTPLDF
Chain of Retinoic acid receptor alpha (Homo sapiens) (P10276 whole entry, looked up): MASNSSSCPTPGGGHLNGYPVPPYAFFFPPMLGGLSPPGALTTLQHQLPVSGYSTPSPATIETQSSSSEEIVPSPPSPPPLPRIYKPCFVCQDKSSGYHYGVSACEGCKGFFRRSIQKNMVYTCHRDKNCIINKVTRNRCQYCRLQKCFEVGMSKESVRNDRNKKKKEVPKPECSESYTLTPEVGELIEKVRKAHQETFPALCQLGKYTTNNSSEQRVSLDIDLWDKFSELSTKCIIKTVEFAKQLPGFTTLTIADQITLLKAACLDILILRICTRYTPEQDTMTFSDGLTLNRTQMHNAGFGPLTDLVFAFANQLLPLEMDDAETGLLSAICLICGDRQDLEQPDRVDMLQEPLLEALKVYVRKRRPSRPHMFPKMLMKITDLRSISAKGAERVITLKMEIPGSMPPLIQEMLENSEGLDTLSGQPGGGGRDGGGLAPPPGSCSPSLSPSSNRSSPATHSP

COc1cc(C(=O)NC2CCN(C)CC2)ccc1Nc1ncc2c(n1)N(C1CCCC1)CC(F)(F)C(=O)N2C
active: [9] 0.933 µM | [10] 0.472 µM | [13] 5.06 µM | [14] 0.89 µM | [16] 0.51 µM
not listed: [18] | [19]
inactive: all other assays above

CCCCCCCCCCCO
active: [1] 105 µM | [3] 100 µM
not listed: [6] | [19]
inactive: all other assays above

CCCOC(=O)c1cc(O)c(O)c(O)c1
active: [11] 58.6 µM | [17] 169 µM
not listed: [6] | [19]
inactive: all other assays above

Cc1occc1C(=O)Nc1ccc(C(=O)N2CCC(F)(F)/C(=C\C(=O)N3CCC(N4CCCCC4)CC3)c3ccccc32)cc1
active: [1] 20.7 µM | [6] 29 µM | [19] 50.3 µM | [12] 12.3 µM | [15] 13.2 µM
inactive: all other assays above

NC(=O)c1nc(-c2cccc(-c3cc(F)ccc3OCC(F)(F)C(F)(F)F)c2)n[nH]1
active: [4] 93.4 µM | [8] 100 µM | [9] 27.7 µM | [11] 12.1 µM | [13] 24 µM | [15] 19.8 µM | [17] 16.8 µM
not listed: [18] | [19]
inactive: all other assays above

CCN(CC)C(=O)c1cc(S(=O)(=O)Cc2ccccc2)c(N2CCC(c3ccccc3)CC2)cc1N(CC)CCN(C)C
active: [18] 1.88 µM | [1] 1.12 µM | [2] 7.7 µM | [3] 1.93 µM
inactive: all other assays above
